Experimental data: PubChem BioAssay (Tox21)
Where “and” joins values, the source holds several entries; their conditions need not be identical. Equal entries are not always repeated. Inconclusive results are not listed. Calls of active or inactive are those of the source. Unless noted, the call rests on the fitted dose curve; in most records, active means well fitted curve in the direction sought with a large enough effect in the repeat runs; inconclusive means weak or mixed curves; inactive means no such curve, though single readings can be large; an effect the other way counts as inactive or inconclusive.

Experiments:
[1] = qHTS assay to identify small molecule agonists of the estrogen receptor alpha (ER-alpha) signaling pathway in the presence of an antagonist - cell viability counter screen (AID 1259386);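 further: cells exposed to compounds for 22 h at 37 °C before the viability read; nearly all actives have a fitted effect of over 30% in size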; further: potency means the concentration at half of the fitted maximal effect
Outline: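 VM7Luc4E2 cells (endogenous full-length ER-alpha, 4×ERE-luciferase) were held 5 days in phenol red-free medium with 10% charcoal-stripped FBS, plated, then given 10.0nM ICI-182,780 and compounds at 15 concentrations for 22hr at 37C; viability read by CellTiter-Fluor fluorescence.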

[2] = target: Progesterone receptor (Homo sapiens) (UniProt P06401); test: qHTS assay to identify small molecule agonists of the progesterone receptor (PR) signaling pathway (AID 1346784; calls by dose curve; further: nearly all actives have a fitted effect of over 30% in size)
Progesterone receptor (Homo sapiens), sequence (P06401 whole entry, looked up): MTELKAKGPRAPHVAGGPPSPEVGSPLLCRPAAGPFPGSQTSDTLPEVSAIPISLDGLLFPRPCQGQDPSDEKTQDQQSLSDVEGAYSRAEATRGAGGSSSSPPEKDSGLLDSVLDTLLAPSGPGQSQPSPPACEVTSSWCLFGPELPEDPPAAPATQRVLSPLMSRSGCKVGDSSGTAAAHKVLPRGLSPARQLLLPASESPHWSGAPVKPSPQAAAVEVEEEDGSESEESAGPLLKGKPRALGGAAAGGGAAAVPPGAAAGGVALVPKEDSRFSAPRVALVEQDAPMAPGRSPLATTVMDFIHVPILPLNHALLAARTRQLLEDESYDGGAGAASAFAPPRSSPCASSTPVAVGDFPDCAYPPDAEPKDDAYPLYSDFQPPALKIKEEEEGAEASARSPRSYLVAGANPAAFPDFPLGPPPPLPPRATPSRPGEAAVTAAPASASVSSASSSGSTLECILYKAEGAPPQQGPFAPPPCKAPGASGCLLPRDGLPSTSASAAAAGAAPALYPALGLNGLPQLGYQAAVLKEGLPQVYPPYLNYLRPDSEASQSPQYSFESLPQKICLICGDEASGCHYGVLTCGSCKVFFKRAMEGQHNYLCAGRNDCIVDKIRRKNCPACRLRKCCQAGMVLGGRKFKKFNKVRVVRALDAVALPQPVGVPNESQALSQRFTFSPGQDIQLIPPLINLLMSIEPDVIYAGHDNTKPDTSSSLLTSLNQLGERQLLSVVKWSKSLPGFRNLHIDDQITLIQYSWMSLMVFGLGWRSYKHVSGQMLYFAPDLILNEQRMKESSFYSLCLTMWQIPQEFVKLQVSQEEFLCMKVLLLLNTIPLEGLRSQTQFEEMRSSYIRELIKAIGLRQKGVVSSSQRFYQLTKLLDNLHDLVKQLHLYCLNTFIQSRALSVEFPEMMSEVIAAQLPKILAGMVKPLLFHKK
Outline: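 Compounds were tested for PR agonism in HEK 293T cells bearing a beta-lactamase gene under UAS control. Treatment lasted 16 hr at 37C; signal came from fluorescence of a FRET substrate.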

[3] = target: Progesterone receptor (Homo sapiens) (UniProt P06401); test: qHTS assay to identify small molecule antagonists of the progesterone receptor (PR) signaling pathway (AID 1346795; active means well fitted inhibition curve with a large enough effect in the signal ratio in the repeat runs, not every such curve was filed as active; the % refers to the signal ratio; further: potency means the concentration at half of the fitted maximal effect)
Outline: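 In HEK293T cells bearing the PR-UAS-bla reporter, compound effects on promegestone-driven (1 nM) beta-lactamase expression are assessed after 16 hr using a fluorescent FRET substrate incubated 2 hr at room temperature.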

[4] = qHTS assay to identify small molecule agonists of the progesterone receptor (PR) signaling pathway - cell viability counter screen (AID 1346799; calls by dose curve; further: nearly all actives have a fitted effect of over 45% in size)
Outline: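 Here, 3,000 PR-UAS-bla HEK293T cells per well were treated with compounds for 16 hr after a 6 hr preincubation at 37C and 5% CO2; cell viability is the CellTiter-Glo luminescence signal.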

[5] = qHTS assay to identify small molecule antagonists of the TGF-beta/Smad signaling pathway - cell viability counter screen (AID 1346824); further: nearly all actives have a fitted effect of over 50% in size
Outline: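 SBE-bla HEK 293T cells were plated overnight at 37 C, then given compounds in DMSO plus TGF-beta1 (added as 0.25 ng/mL solution) for 5 hr. After the bla read, CellTiter-Glo was added to the same wells and luminescence read after 30 min at room temperature.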

[6] = qHTS assay to identify small molecule agonists of the TGF-beta/Smad signaling pathway - cell viability counter screen (AID 1346829); further: top concentration of the series differs between compounds; nearly all actives have a fitted effect of over 45% in size
Outline: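 Luminescence from CellTiter-Glo, read after a 30 min room-temperature incubation, gives cell viability of SBE-bla HEK 293T cells treated 5 hr with compounds at 37 C.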

[7] = qHTS assay to identify small molecule agonists of the TGF-beta/Smad signaling pathway (AID 1346859; active means well fitted activation curve with a large enough effect in the signal ratio in the repeat runs, not every such curve was filed as active; the % refers to the signal ratio; further: potency means the concentration at half of the fitted maximal effect; on activation: series mostly up to about 77 µM)
Outline: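 Each well held 4,000 SBE-bla HEK 293T cells incubated overnight before compound addition; 5 hr later the cleavable FRET substrate went on for 2 hr at room temperature, and fluorescence was read at two emissions.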

[8] = target: Thyrotropin-releasing hormone receptor (Homo sapiens) (UniProt P34981); test: qHTS assay to identify small molecule antagonists of the thyrotropin-releasing hormone receptor (TRHR) signaling pathway (AID 1346877; active means well fitted inhibition curve with a large enough effect in the repeat runs, not every such curve was filed as active; further: series mostly up to about 51 µM)
Thyrotropin-releasing hormone receptor (Homo sapiens), sequence (P34981 whole entry, looked up): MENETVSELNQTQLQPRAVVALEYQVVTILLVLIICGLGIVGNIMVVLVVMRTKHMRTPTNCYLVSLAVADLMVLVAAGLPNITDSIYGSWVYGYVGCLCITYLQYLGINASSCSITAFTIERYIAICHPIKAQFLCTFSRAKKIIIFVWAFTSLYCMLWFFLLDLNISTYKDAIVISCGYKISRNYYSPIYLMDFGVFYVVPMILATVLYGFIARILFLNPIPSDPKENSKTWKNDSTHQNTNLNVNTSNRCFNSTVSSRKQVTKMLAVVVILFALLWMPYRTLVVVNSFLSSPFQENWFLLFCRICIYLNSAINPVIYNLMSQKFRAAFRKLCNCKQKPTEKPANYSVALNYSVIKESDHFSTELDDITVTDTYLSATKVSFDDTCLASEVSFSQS
Outline: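 TRHR-expressing HEK293 cells were seeded, cultured 18 h at 37 °C, then loaded with calcium dye for 2 h. Compounds were pre-incubated 5 min at room temperature before 1 nM TRH (final) was added, and kinetic fluorescence was recorded for 3 min.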

[9] = target: Thyrotropin-releasing hormone receptor (Homo sapiens) (UniProt P34981); test: qHTS assay to identify small molecule agonists of the thyrotropin-releasing hormone receptor (TRHR) signaling pathway (AID 1346891; calls by dose curve; further: series mostly up to about 58 µM)
Outline: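 Screening of agonists relied on calcium signalling in HEK293 cells expressing human TRHR: dye loading 2 h at 37 °C preceded compound addition and a 3-min fluorescence time course.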

[10] = qHTS assay to identify small molecule antagonists of the progesterone receptor (PR) signaling pathway - cell viability counter screen (AID 1346798); further: series mostly up to about 92 µM; nearly all actives have a fitted effect of over 50% in size
Outline: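 Following a 4 hr attachment, PR-UAS-bla HEK293T cells in charcoal-stripped FBS medium were exposed to compounds with R5020 for 16 hr; CellTiter-Glo was added and luminescence read after 30 min at room temperature.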

Measured: Potency

Oc1ccc(Cc2ccccc2O)cc1
active: [3] 43.8 µM and 48.6 µM
not listed: [10]
inactive: all other assays above

C[Si](C)(C)N[Si](C)(C)C
inactive: [1] | [2] | [3] | [5] | [6] | [7]

CN=C(NC#N)NCCSCc1nc[nH]c1C
not listed: [10]
inactive: all other assays above

Nc1nc(N)c2nc(-c3ccccc3)c(N)nc2n1
active: [7] 22.1 µM and 19 µM
not listed: [2] | [3] | [4]
inactive: all other assays above

O=C(c1ccccc1)c1ccc(O)c(O)c1O
active: [1] 61.6 µM
not listed: [3]
inactive: all other assays above

Cc1cc(CC(=O)O)n(C)c1C(=O)c1ccc(Cl)cc1
not listed: [3] | [7]
inactive: all other assays above

CCN(CC)CCNC(=O)c1ccc(N)cc1
inactive: [1] | [2] | [3] | [4] | [6] | [7]

CCCOC(=O)NCCCN(C)C
inactive: [1] | [10] | [4] | [5] | [6] | [7]

O=C(O)C1=NN(c2ccc(S(=O)(=O)O)cc2)C(=O)C1
not listed: [10]
inactive: all other assays above

CC(=O)OCc1ccc2c(c1)OCO2
not listed: [4] | [10]
inactive: all other assays above

CC(=O)OC/C=C(\C)CCC=C(C)C
inactive: [1] | [2] | [3] | [5] | [6] | [7]

C1CCCNCC1
not listed: [4] | [10]
inactive: all other assays above

CCCCCCCCC(=O)O
not listed: [3] | [10]
inactive: all other assays above

Cc1ccc(C(C)C)cc1
not listed: [4] | [10]
inactive: all other assays above

CC(C)c1ccc(C(C)C)cc1
not listed: [4] | [10]
inactive: all other assays above

O=c1c(O)c(-c2ccc(O)c(O)c2)oc2cc(O)cc(O)c12
active: [3] 15.4 µM and 16.8 µM
not listed: [4] | [6] | [10]
inactive: all other assays above

COc1ccc(N)c(OC)c1
inactive: [1] | [2] | [3] | [5] | [6] | [7]

CC[N+](CC)(CC(=O)Nc1c(C)cccc1C)Cc1ccccc1
inactive: [1] | [2] | [3] | [5] | [6] | [7]

CC1(C)C(=O)N(Cl)C(=O)N1Cl
not listed: [4] | [10]
inactive: all other assays above

CCc1cccc(O)c1
not listed: [4] | [10]
inactive: all other assays above

CCCN(CCC)C(=O)SCC
not listed: [4] | [10]
inactive: all other assays above

NC(=O)NC(N)=O
not listed: [4] | [10]
inactive: all other assays above

c1cnc2c(c1)ccc1cccnc12
active: [1] 5.5 µM | [3] 309 nM and 306 nM
inactive: [2] | [5] | [6] | [7]

OC1CCCCC1
inactive: [1] | [2] | [3] | [5] | [6] | [7]

NC(=O)c1ncn([C@@H]2O[C@H](CO)[C@@H](O)[C@H]2O)n1
not listed: [4] | [10]
inactive: all other assays above

OC[C@H]1O[C@@H](Oc2ccc(O)cc2)[C@H](O)[C@@H](O)[C@@H]1O
not listed: [4] | [10]
inactive: all other assays above
